Assay [1] in a line: Nuclear factor erythroid 2-related factor 2/antioxidant responsive element (Nrf2/ARE) small molecule agonists: qHTS cell viability counter screen in human keratinocytes (AID 1919968; active = well fitted curve in the direction sought with a large enough effect in the repeat runs; an effect the other way counts as inactive or inconclusive; note: nearly all actives have a fitted effect of over 55% in size; note: potency is the fitted concentration of half-maximal effect). In a few lines:
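KeratinoSens HaCaT cells, 1,500/well, preincubated 5 h, then exposed to compounds in DMSO for 23 h at 37 C/5% CO2. Viability read as CellTiter-Fluor fluorescence after 1 h, in the same wells as the ARE-luciferase read.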

Assay [2] in a line: Nuclear factor erythroid 2-related factor 2/antioxidant responsive element (Nrf2/ARE) small molecule agonists: luciferase reporter gene qHTS assay in human keratinocytes (AID 1919969). Note: nearly all actives have a fitted effect of over 35% in size. Note: potency is the fitted concentration of half-maximal effect.
For assay [3], the target named is Gonadotropin-releasing hormone receptor (Homo sapiens) (UniProt P30968). The experiment in a line: Human gonadotropin-releasing hormone receptor (GnRHR) small molecule agonists, calcium flux assay in GnRHR-HEK293 cells (AID 1920063). Note: nearly all actives have a fitted effect of over 35% in size. In a few lines:
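HEK293 cells stably expressing human GnRHR were dye-loaded for 1 h at 37 C. Compound was added in agonist mode and fluorescence (Ex/Em 480/540) recorded kinetically for 3 min. Fifteen concentrations, triplicates.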

Assay [4] addresses KiSS-1 receptor (Homo sapiens) (UniProt Q969F8). Put plainly: Human kisspeptin (KISS1R) small molecule agonists, calcium flux assay in KISS1R-HEK293 cells (AID 1920064; active = well fitted curve in the direction sought with a large enough effect in the repeat runs; an effect the other way counts as inactive or inconclusive). In a few lines: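 HEK293 cells stably expressing human KISS1R were loaded with calcium dye for 1 h at 37 C, then given compound; fluorescence (Ex/Em 480/540) was read kinetically for 3 min. Fifteen concentrations, triplicate.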

The nature of assay [5]: G protein-coupled receptor (GPCR) small molecule agonists, calcium flux assay: HEK293 wild type cell line counter screen (AID 1920065). In outline: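 Wild-type HEK293 cells plated 18 h, loaded with calcium dye 1 h at 37 C, then compounds added in agonist mode (ATP as positive control). Kinetic fluorescence Ex/Em 480/540 recorded 3 min at 1 sec intervals; 15 concentrations, triplicate.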

Assay [6] in a line: p53 small molecule agonists, cell-based qHTS assay with rat liver microsomes (AID 1963578). In outline: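 Each plate received p53RE-bla cells, then compound, then rat liver microsomes and NADPH (both 0.5 mg/mL final). Plates were held 16 h at 37 C, and beta-lactamase activity was detected with LiveBLAzer over 2 h.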
Assay [7] is described as follows: p53 small molecule agonists, cell-based qHTS assay with human liver microsomes: qHTS cell viability counter screen (AID 1963579). Note: nearly all actives have a fitted effect of over 45% in size. Note: potency is the fitted concentration of half-maximal effect. In outline:
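Tox21 library compounds, delivered from DMSO stocks, were tested on p53RE-bla cells together with 0.5 mg/mL human liver microsomes and 0.5 mg/mL NADPH (final) over 16 h at 37 C; CellTiter-Glo luminescence served as the cytotoxicity measure.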

The nature of assay [8]: p53 small molecule agonists, cell-based qHTS assay with rat liver microsomes: qHTS cell viability counter screen (AID 1963580). Note: nearly all actives have a fitted effect of over 45% in size. Note: potency is the fitted concentration of half-maximal effect. In outline:
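Intracellular ATP, by CellTiter-Glo luminescence, defines viability. HCT-116 p53RE-bla cells, 4,000 per well, were compound-treated in the presence of rat liver microsomes and NADPH for 16 h at 37 C.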

Assay [9] can be described thus: p53 small molecule agonists, cell-based qHTS assay: qHTS cell viability counter screen (AID 1963581). Note: nearly all actives have a fitted effect of over 45% in size. In a few lines: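 p53RE-bla HCT-116 cells, compounds added 5 h after plating and incubated 16 h at 37 C. Cytotoxicity measured in the same wells as intracellular ATP by CellTiter-Glo luminescence after 30 min at room temperature.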
A short description of assay [10]: p53 small molecule agonists, cell-based qHTS assay (AID 1963582; active = well fitted activation curve with a large enough effect in the signal ratio in the repeat runs, not every such curve was filed as active; the % refers to the signal ratio). In a few lines: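 p53RE-bla reporter cells, compounds added in DMSO after 5 h plating, incubated 16 h at 37 C. Beta-lactamase read via 2 h room-temperature LiveBLAzer B/G FRET substrate, fluorescence intensity.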
Assay [11] deals with 5-hydroxytryptamine receptor 2A (Homo sapiens) (UniProt P28223). The experiment in a line: 5-hydroxytryptamine receptor 2A (HTR2A) small molecule antagonists, cell-based qHTS assay (AID 1963586). Note: nearly all actives have a fitted effect of over 45% in size. Note: potency is the fitted concentration of half-maximal effect. In outline:
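Antagonist-mode intracellular calcium assay: DOI (4 nM) added after 5 min compound pre-incubation at room temperature to dye-loaded HTR2A-CHO cells. Fluorescence followed for 3 min, sampled every second.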

The target is the same in assay [12]. Put plainly: 5-hydroxytryptamine receptor 2A (HTR2A) small molecule agonists, cell-based qHTS assay (AID 1963587). Note: nearly all actives have a fitted effect of over 30% in size. In outline:
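Kinetic calcium-flux fluorescence (2 min, 1 sec intervals) after compound addition in agonist mode. HTR2A-CHO cells were cultured 18 h, then dye-loaded 1 h at 37 C.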

Assay [13] has as its target Muscarinic acetylcholine receptor M1 (Homo sapiens) (UniProt P11229). The experiment in a line: Cholinergic receptor muscarinic 1 (CHRM1) small molecule antagonists, cell-based qHTS assay (AID 1963588). Note: nearly all actives have a fitted effect of over 40% in size. Note: potency is the fitted concentration of half-maximal effect. In outline:
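CHRM1-CHO calcium-flux assay, antagonist mode. Cells were seeded 18 h, dye-loaded 1 h at 37 C and given compound for 5 min at RT, then acetylcholine was added at 50nM. FDSS fluorescence was read 3 min; 15 concentrations, three runs.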

The target is the same in assay [14]. Put plainly: Cholinergic receptor muscarinic 1 (CHRM1) small molecule agonists, cell-based qHTS assay (AID 1963589). Note: nearly all actives have a fitted effect of over 35% in size. In a few lines: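 CHO cells stably expressing human CHRM1 were loaded with calcium dye for 1 h at 37 C, then compound was added in agonist mode. Intracellular calcium fluorescence was followed kinetically at 1 s intervals. Fifteen concentrations were tested in three independent runs.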

The nature of assay [15]: cAMP Responsive Elements (CRE) small molecule antagonists, cell-based qHTS assay (AID 1963591; active = well fitted inhibition curve with a large enough effect in the signal ratio in the repeat runs, not every such curve was filed as active; the % refers to the signal ratio). In a few lines: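 CRE-bla HEK293T cells plated 18 h, then given compound plus NKH477 at 0.25 uM final for 3 h at 37C. Beta-lactamase reporter read with LiveBLAzer B/G FRET substrate after 2 h at room temperature.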
The target in assay [16] is Beta-2 adrenergic receptor (Homo sapiens) (UniProt P07550). The experiment in a line: Adrenergic beta2 receptor (ADRB2) small molecule antagonists, cell-based qHTS assay (AID 1963592). Note: series mostly up to about 92 µM; nearly all actives have a fitted effect of over 50% in size. In a few lines: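 Cells (CHO, stable ADRB2 overexpression) incubated 18-20hr at 37C; compounds added from DMSO; agonist mix (1nM isoproterenol, 100uM IBMX, 25uM Ro-20-1724) added; 0.5hr RT; d2-cAMP and anti-cAMP-cryptate added; 1hr RT; 665/615 nm read.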

In assay [17] the target is D(2) dopamine receptor (Homo sapiens) (UniProt P14416). The experiment in a line: Dopamine D2 receptor (DRD2) small molecule agonists, cell-based qHTS assay (AID 1963594). Note: nearly all actives have a fitted effect of over 35% in size. In outline: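 cAMP accumulation in DRD2-HEK293 cells measured by HTRF after 1 h detection; compounds added 10 min before NKH477 (200nM […]) forskolin-analogue stimulation, 30 min at room temperature, with Ro20-1724 present at 0.1 mM final.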

The target is the same in assay [18]. Put plainly: Dopamine D2 receptor (DRD2) small molecule antagonists, cell-based qHTS assay (AID 1963595; active = well fitted inhibition curve with a large enough effect in the signal ratio in the repeat runs, with a control signal flat; the % refers to the signal ratio). In a few lines:
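HEK293 cells stably expressing DRD2 were preincubated with 0.1 mM Ro20-1724, then with compound for 10 min at room temperature. Cells were stimulated with 200 nM NKH477 plus 12 nM quinpirole for 30 min, and cAMP was read by HTRF.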

Assay [19] in a line: cAMP Responsive Elements (CRE) small molecule agonists, cell-based qHTS assay (AID 1963590). In a few lines: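 CRE-bla HEK 293T cells, 2,000/well in DMEM with 10% dialyzed FBS and 25 mM HEPES, pre-incubated 18 h at 37 C, then exposed to compound 3 h at 37 C. Beta-lactamase reporter read with LiveBLAzer B/G FRET substrate after 2 h at room temperature.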
The target in assay [20] is Beta-2 adrenergic receptor (Homo sapiens) (UniProt P07550). The experiment in a line: Adrenergic beta2 receptor (ADRB2) small molecule agonists, cell-based qHTS assay (AID 1963593).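 Note: CHO cells stably overexpressing human ADRB2.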 In a few lines:
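CHO cells stably over-expressing ADRB2 were plated overnight at 37C, then dosed with compounds plus a stimulation mix containing 100uM IBMX and 25uM Ro-20-1724 for 0.5hr at room temperature. cAMP was measured by HTRF competition, 1hr.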

Several values for one entry are separate records, joined by “and”; a condition that tells them apart may be missing. Equal entries are not always repeated. Records with an inconclusive call do not appear. Activity calls are given as the source filed them. Unless noted, calls come from the whole dose curve.

Muscarinic acetylcholine receptor M1 (Homo sapiens), sequence (P11229 whole entry, looked up): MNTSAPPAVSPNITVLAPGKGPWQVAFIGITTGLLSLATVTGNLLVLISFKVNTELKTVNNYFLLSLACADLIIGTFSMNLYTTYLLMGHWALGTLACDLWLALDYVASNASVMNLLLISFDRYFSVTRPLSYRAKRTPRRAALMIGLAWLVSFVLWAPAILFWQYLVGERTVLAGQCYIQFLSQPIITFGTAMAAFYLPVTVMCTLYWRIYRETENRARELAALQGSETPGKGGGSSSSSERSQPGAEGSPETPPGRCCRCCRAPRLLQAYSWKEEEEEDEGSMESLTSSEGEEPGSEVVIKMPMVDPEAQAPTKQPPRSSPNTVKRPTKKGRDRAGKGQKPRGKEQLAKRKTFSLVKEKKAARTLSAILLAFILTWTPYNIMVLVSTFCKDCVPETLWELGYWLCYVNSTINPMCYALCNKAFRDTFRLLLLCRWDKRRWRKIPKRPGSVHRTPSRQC
5-hydroxytryptamine receptor 2A (Homo sapiens), sequence (P28223 whole entry, looked up): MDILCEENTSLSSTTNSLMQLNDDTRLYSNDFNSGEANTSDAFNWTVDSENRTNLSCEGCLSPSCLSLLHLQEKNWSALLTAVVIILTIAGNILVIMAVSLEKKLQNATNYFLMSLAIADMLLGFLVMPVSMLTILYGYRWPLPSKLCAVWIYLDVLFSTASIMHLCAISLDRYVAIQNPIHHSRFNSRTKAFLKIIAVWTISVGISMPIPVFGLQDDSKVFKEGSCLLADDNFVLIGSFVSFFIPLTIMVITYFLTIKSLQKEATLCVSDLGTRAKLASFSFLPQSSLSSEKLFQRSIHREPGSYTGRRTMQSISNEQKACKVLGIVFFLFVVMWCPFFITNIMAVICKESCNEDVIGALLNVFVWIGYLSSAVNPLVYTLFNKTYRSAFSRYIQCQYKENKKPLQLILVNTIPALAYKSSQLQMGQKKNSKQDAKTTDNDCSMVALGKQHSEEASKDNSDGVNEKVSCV
Beta-2 adrenergic receptor (Homo sapiens), sequence (P07550 whole entry, looked up): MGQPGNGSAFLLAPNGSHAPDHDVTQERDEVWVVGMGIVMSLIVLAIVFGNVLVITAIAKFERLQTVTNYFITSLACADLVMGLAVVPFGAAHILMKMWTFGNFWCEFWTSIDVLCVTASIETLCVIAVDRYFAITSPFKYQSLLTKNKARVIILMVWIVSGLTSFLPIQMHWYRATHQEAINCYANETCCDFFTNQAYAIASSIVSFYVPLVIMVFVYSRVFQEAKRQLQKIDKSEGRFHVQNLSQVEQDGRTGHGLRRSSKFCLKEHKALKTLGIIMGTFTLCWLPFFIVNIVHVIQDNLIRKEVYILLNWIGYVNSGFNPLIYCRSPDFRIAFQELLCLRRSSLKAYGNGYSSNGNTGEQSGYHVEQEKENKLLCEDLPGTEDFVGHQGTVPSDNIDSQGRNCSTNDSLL
Gonadotropin-releasing hormone receptor (Homo sapiens), sequence (P30968 whole entry, looked up): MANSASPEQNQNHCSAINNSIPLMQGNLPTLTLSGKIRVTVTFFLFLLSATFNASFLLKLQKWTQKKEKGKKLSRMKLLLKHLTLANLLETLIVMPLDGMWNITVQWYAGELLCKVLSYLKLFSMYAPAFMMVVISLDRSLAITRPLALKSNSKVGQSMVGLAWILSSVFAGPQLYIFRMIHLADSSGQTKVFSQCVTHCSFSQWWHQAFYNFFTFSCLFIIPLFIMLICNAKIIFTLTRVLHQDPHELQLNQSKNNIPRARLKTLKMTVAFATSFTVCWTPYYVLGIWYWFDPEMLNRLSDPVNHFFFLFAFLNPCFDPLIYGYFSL
D(2) dopamine receptor (Homo sapiens), sequence (P14416 whole entry, looked up): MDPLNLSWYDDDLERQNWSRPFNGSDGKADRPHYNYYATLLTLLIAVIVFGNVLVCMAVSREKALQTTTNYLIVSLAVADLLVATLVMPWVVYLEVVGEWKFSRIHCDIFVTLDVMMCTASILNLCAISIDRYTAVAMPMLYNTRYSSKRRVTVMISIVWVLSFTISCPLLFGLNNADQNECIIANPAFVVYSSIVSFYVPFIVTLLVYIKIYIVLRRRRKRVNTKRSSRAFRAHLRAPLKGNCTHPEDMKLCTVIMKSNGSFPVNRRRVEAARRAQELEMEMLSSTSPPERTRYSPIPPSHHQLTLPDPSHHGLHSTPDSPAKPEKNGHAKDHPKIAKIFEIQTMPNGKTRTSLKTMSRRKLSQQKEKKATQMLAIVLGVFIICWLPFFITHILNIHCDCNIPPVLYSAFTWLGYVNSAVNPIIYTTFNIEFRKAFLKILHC
KiSS-1 receptor (Homo sapiens), sequence (Q969F8 whole entry, looked up): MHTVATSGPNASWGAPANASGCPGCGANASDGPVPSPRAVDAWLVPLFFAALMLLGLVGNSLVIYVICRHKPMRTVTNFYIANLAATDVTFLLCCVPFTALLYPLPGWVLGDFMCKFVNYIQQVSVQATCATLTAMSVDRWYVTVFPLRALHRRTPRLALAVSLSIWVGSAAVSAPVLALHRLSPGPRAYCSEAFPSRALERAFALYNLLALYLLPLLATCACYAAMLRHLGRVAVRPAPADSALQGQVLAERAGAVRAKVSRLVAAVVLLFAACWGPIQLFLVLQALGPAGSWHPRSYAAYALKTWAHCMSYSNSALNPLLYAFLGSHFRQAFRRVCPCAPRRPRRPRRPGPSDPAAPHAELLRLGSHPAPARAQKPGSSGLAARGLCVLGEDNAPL

Regarding `O=P(OCC(Br)CBr)(OCC(Br)CBr)OCC(Br)CBr` (stereo not given), the Potency result in assay [1], in [2], in [3], in assay [4], in assay [5] and in assay [6] was “inactive” in each case. The Potency entry in assay [7], in [8], in [9], in assay [10], in assay [11] and in [12] was “inactive” each time. Moreover, the Potency entry in assay [13], in [14], in assay [15], in [16], in [17] and in assay [18] was “inactive” in each case.

On to `N#Cc1ccncc1`, for which the Potency result in [1], in assay [2], in assay [3], in assay [4], in assay [5] and in [6] was “inactive” throughout. Moreover, the Potency entry in [7], in assay [8], in assay [9], in [10], in assay [11] and in assay [12] was “inactive” in each case. The Potency result in assay [13], in [14], in assay [19], in [16] and in [18] was “inactive” in each case.

For `CC(C)Nc1ccc(Nc2ccccc2)cc1`, the Potency is 30.5 µM (active) in assay [1]; 9.65 µM (active) and 24.3 µM (active) in assay [2]; 28.8 µM (active) and 28.9 µM (active) in assay [7]; 36.2 µM (active) and 45.8 µM (active) in assay [8]; 11.8 µM (active) and 16.8 µM (active) in assay [11]; 11.9 µM (active) in assay [13]. For the same molecule, the Potency entry in assay [3], in assay [4], in assay [5], in [6], in assay [10] and in assay [12] was “inactive” each time. Besides, the Potency result in assay [14] and in assay [16] was “inactive” throughout.

With `O=c1[nH]c(=O)[nH]c(=O)[nH]1`, the Potency entry in [1], in [2], in assay [3], in [4], in [5] and in assay [6] was “inactive” each time. Besides, the Potency entry in assay [7], in [8], in assay [9], in assay [10], in [11] and in assay [12] was “inactive” each time. The Potency entry in [13], in assay [14], in assay [19], in assay [15], in assay [16] and in assay [20] was “inactive” each time. Besides, the Potency entry in assay [17] and in assay [18] was “inactive” throughout.

For the molecule `Cc1cccc(N=Nc2ccc(N(C)C)cc2)c1`, the Potency entry in assay [1], in assay [3], in assay [4], in assay [5], in assay [6] and in assay [7] was “inactive” in each case. In addition, the Potency result in assay [8], in assay [9], in [10], in assay [11], in assay [14] and in assay [19] was “inactive” throughout. In addition, the Potency result in assay [15], in assay [16], in [20], in assay [17] and in [18] was “inactive” each time. Moreover, the Potency in [2] is 247 nM (active) and 1.72 µM (active).

Turning to `CC(C)(C)C(O)(CCc1ccc(Cl)cc1)Cn1cncn1` (stereo not given), the Potency entry in assay [1], in assay [2], in assay [3], in assay [4], in [5] and in assay [6] was “inactive” in each case. For the same molecule, the Potency result in assay [7], in assay [8], in assay [9], in [10], in assay [12] and in assay [14] was “inactive” throughout. Also, the Potency result in assay [19], in [15], in assay [16] and in assay [20] was “inactive” throughout.

As for `C[C@@H]1CN(C2CCC(C#N)(c3ccc(F)cc3)CC2)CC[C@]1(C(=O)O)c1ccccc1` (stereo not given in full), the Potency entry in assay [1], in assay [2], in assay [3], in assay [4], in assay [5] and in assay [6] was “inactive” in each case. The Potency entry in assay [7], in assay [8], in assay [9], in assay [10], in assay [11] and in assay [12] was “inactive” in each case. Moreover, the Potency result in assay [13], in assay [14], in assay [19], in assay [16] and in assay [17] was “inactive” each time.

For `c1ccc(OP(Oc2ccccc2)Oc2ccccc2)cc1`, the Potency result in assay [1], in [2], in [3], in assay [4], in assay [5] and in assay [6] was “inactive” in each case. The Potency result in [7], in assay [8], in [9], in assay [10], in assay [11] and in [12] was “inactive” throughout. The Potency entry in assay [13], in assay [14], in assay [19], in assay [15], in assay [16] and in assay [20] was “inactive” in each case. Also, the Potency result in assay [17] and in assay [18] was “inactive” in each case.

(Values after PubChem BioAssay (Tox21).)
